PG9 Ab binder: PG9 antibody binding by small molecule | inhibition, % at 6.7 µM | actives 0.43% (n = 360,000) | TR-FRET gp120-PG9 antibody binding | AID 624416; in the data active means inhibition above about 8.5%
rCAG binder: molecules binding r(CAG) RNA repeats | r(CAG) RNA repeat, TO-PRO-1 dye displacement fluorescence | inhibition, % at 3 µM | actives 1.3% (n = 370,000) | AID 651821;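 active means inhibition above the plate cutoff, the mean of all test compounds on that plate plus 3 SD, cut at about 35% in these data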;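 further: higher means more dye released from RNA so lower well fluorescence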
Exocytosis inh: lytic granule exocytosis inhibition; TALL-104 LAMP-1 surface exposure, flow cytometry; cells stimulated with thapsigargin and PMA; inhibition, % at 10 µM; actives 0.66% (n = 360,000);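 active means inhibition above about 55%, limit read from the data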
ABCB6 inh MLPCN: blocks the human ABCB6 transporter; K562-ABCB6 porphyrin accumulation, flow cytometry, 1 h; hits give low values; fluorescence ratio to DMSO, % at 10 µM; actives 0.19% (n = 360,000); AID 602162;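 active means fluorescence ratio to DMSO below 75%, the collection mean minus 3 SD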;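 further: signal is porphyrin accumulated inside mitochondria; lower ratio means ABCB6 inhibition with less porphyrin fluorescence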
Target sequence (Q9NP58 whole entry, looked up): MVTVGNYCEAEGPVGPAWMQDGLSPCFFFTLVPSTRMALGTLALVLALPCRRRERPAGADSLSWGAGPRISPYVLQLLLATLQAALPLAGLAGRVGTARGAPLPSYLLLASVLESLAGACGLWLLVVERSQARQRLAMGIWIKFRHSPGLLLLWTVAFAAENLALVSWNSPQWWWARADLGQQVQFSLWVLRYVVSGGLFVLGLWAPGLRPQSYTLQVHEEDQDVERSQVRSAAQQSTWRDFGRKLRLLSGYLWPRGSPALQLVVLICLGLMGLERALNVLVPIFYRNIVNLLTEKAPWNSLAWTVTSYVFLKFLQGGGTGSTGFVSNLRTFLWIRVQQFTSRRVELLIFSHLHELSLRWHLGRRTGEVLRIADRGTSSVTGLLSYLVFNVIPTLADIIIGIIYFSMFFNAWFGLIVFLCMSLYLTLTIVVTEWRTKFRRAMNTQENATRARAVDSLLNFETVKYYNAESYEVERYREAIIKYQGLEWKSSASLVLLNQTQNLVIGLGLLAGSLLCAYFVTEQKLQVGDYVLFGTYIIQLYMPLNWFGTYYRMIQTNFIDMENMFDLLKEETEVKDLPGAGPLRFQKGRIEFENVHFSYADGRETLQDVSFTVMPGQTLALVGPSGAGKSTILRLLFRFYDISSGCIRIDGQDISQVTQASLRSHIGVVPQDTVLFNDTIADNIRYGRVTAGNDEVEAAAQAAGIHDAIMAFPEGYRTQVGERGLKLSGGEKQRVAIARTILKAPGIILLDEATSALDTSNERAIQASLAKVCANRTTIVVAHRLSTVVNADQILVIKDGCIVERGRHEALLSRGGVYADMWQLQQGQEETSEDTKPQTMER
rCAG bind conf: r(CAG) RNA repeat binding, confirmation. shares compounds with rCAG binder. TO-PRO-1 dye displacement fluorescence. inhibition, % at 3 µM. actives 70% (n = 4,300). AID 652065;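 active means inhibition above a per-plate cutoff, the mean inhibition of sample wells plus 3 SD, cut at about 35% in these data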;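 further: loss of TO-PRO-1 fluorescence as compound displaces dye from 1x1 AA loop RNA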
DNA CAG counter: disrupts DNA CAG TO-PRO-1 complex, flagging rCAG hits; actives 94% (n = 4,300); d(CAG) DNA oligo TO-PRO-1 dye displacement, fluorescence; shares compounds with rCAG binder; inhibition, % at 3 µM;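 active means inhibition above its plate's cutoff, the mean test-well inhibition plus 3 SD, cut at about 4.8% in these data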;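 further: hits displace the dye from DNA and so lower well fluorescence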
Each line names hits and unclear results; the compound was inactive in the other large screens (follow-up assays come after a bar, where shown). Shown are actives, neighbours in structure and some others; about 2.5% of the full set was active somewhere.

CCOc1ccc(C(=O)CCC(=O)NNC(=O)c2ccncc2)cc1	none
COc1ccc([C@@H]2CC=C(C(=O)O)[C@H](c3ccc(C)cc3)N2S(=O)(=O)c2ccccc2C)cc1	rCAG binder 66 | rCAG bind conf 63 | DNA CAG counter 26
CC(=O)c1ccc(OCc2c(-c3ccccc3)nnn2CC(=O)NS(=O)(=O)c2ccccc2C)cc1	rCAG binder 52 | rCAG bind conf 49 | DNA CAG counter 14
CC(=O)c1cccc(NC(=O)C2Cc3c(-c4cccc(C(C)=O)c4)ccnc3O2)c1 (stereo unspecified)	none
O=C1c2cc(O)cc(O)c2C(=O)c2c1cc(O)c([C@@H](CO)CCO)c2O	rCAG binder 53 | rCAG bind conf 44 | DNA CAG counter 19
COc1cc(C(=O)Nc2ccc3c(c2)N(C(=O)CN2CCN(C)CC2)c2ccccc2CC3)cc(OC)c1OC	none
COc1cccc(N2CCN(S(=O)(=O)c3ccc(-n4cnnn4)cc3)CC2)c1	none
Cc1ccccc1NC(=O)CCCN1C(=O)C2CC=CCC2C1=O (stereo unspecified)	none
O=C(O)c1ccccc1NS(=O)(=O)c1cccc(NS(=O)(=O)c2cc(Br)ccc2Br)c1	rCAG binder 69 | rCAG bind conf 61 | DNA CAG counter 22
COc1cccc(/C=C2\SC(=S)N(NS(=O)(=O)c3ccc(C)cc3)C2=O)c1OC	rCAG binder 75 | rCAG bind conf 66 | DNA CAG counter 28
Cc1cc(C)c2oc(C(=O)Nc3ccc(S(=O)(=O)Nc4nccs4)cc3)cc(=O)c2c1	rCAG binder 68 | rCAG bind conf 64 | DNA CAG counter 29
COc1ccc(C(=O)OCCN2C(=O)c3ccccc3C2=O)cc1	none
COc1ccc(/C=C2/SC(=O)N(CCC(=O)Nc3ccc(S(=O)(=O)Nc4nccs4)cc3)C2=O)cc1	rCAG binder 84 | rCAG bind conf 82 | DNA CAG counter 49
CC(C)c1ccc(NC(=O)CSc2nc3ccsc3c(=O)n2CCC(=O)O)cc1	rCAG binder 36 | rCAG bind conf inactive | DNA CAG counter 7.8
CCCCCCC(=O)N(O)C1CC(=O)N(c2ccc(C)cc2)C1=O (stereo unspecified)	none
O=C(NC1=N[C@@]2(C=C3CCCCC3n3c(=O)n(-c4ccccc4)c(=O)n32)[C@H](Cc2ccccc2)N1Cc1ccccc1)c1ccccc1 (stereo partly specified)	rCAG binder 56 (no result: PG9 Ab binder, Exocytosis inh, ABCB6 inh MLPCN) | rCAG bind conf 53 | DNA CAG counter 20
CCC(C)NC(=O)c1c(N)n(/N=C/c2cccnc2)c2nc3ccccc3nc12 (stereo unspecified)	none
NS(=O)(=O)c1ccc(CCNCc2cc(Cl)ccc2OCc2ccccc2)cc1	none
COc1cc(OC)c(NC(=O)c2ccc3c(SCC(=O)O)c4c(nc3c2)CCCC4)cc1Cl	rCAG binder 50.6 | rCAG bind conf 62.1 | DNA CAG counter 24.4
O=c1c(O)cccc2cc(O)c(O)c(O)c12	rCAG binder 51 | rCAG bind conf 78 | DNA CAG counter 48
CCN(C(=O)CCNC(=O)Cn1cnc2ccccc2c1=O)c1cccc(Cl)c1	none
COc1ccc(-n2nc3c(N4CCC(C(=O)NCc5ccccc5C)CC4)nnc(C)c3c2C)cc1	none (no result: PG9 Ab binder, rCAG binder)
O=C(NC1=NCCS1)c1sc2cc(F)ccc2c1Cl	none
Cc1cc2oc(C(=O)Nc3ccc(S(=O)(=O)Nc4nccs4)cc3)cc(=O)c2cc1Cl	rCAG binder 77 | rCAG bind conf 87 | DNA CAG counter 48
Cc1ccccc1OCC(=O)Nc1ccc(C(=O)Nc2ccccc2C(=O)O)cc1	rCAG binder 49 | rCAG bind conf 73 | DNA CAG counter 37
c1ccc(-c2nc(NCc3cccs3)c3ccccc3n2)cc1	none
COC(=O)c1sc(-c2ccc(C(C)(C)C)cc2)cc1NC(=O)CSCC(=O)O	rCAG binder 62.3 | rCAG bind conf 68.1 | DNA CAG counter 25.4
Cc1ccc(NC(=O)CCn2c(=O)[nH]c3ccsc3c2=O)cc1F	none
CC(C)(C)c1ccc(NC(=O)COC(=O)c2ccc(NS(=O)(=O)c3ccc(F)c(F)c3)cc2)cc1	rCAG binder 70.1 | rCAG bind conf 66.8 | DNA CAG counter 24.1
CCc1nnc(NS(=O)(=O)c2ccc(NC(=S)Nc3ccc(F)cc3)cc2)s1	none
CCn1cc(C(=O)O)c(=O)c2cc(F)c(N3CCN(C(=S)Nc4ccccc4OC)CC3)cc21	none
CCCOc1ccc(/C=N/Nc2ccc(C(=O)O)cc2)c(OCCC)c1	rCAG binder 55 | rCAG bind conf 60 | DNA CAG counter 22
CCOc1ccc(S(=O)(=O)N2CCNC(=O)C2)cc1	rCAG binder 54 | rCAG bind conf inactive | DNA CAG counter inactive
O=C(CSc1ccc(-c2ccco2)nn1)c1cccc([N+](=O)[O-])c1	rCAG binder 35 | rCAG bind conf inactive | DNA CAG counter 11
Cc1cc(NS(=O)(=O)c2ccc(Nc3nc(-c4ccc(O)cc4)cs3)cc2)no1	rCAG binder 52 | rCAG bind conf inactive | DNA CAG counter 9.7
CC1(C(=O)NS(=O)(=O)c2cccc(Cl)c2)CCN1C(=O)c1ccccc1CCc1ccccc1 (stereo unspecified)	rCAG binder 60.9 | rCAG bind conf 59.7 | DNA CAG counter 21.7
COc1ccc(-n2cccc2/C=C2\C(=N)N3N=C(C(C)C)SC3=NC2=O)cc1	none
COC(=O)c1sc(-c2ccc(C(C)(C)C)cc2)cc1NC(=O)c1ccccc1C(=O)O	rCAG binder 70.1 | rCAG bind conf 83.5 | DNA CAG counter 46.1
COc1cc(NS(=O)(=O)c2ccc(Nc3nc(-c4ccccc4)cs3)cc2)nc(OC)n1	rCAG binder 87 | rCAG bind conf 83 | DNA CAG counter 54
CCOC(=O)[C@]12CCCC=C1N(Cc1ccccc1)C(=O)[C@H](CC(=O)NCC1CCCCC1)C2	none (no result: ABCB6 inh MLPCN)
O=C(/C=C/c1ccco1)c1cccnc1	rCAG binder 36.1 | rCAG bind conf inactive | DNA CAG counter 5.2
O=C(O)CCc1ccc(-c2ccc(Cl)cc2)o1	none
CC[C@]12c3[nH]c4ccccc4c3CCN1C(=O)C(CC(=O)NCCCN(C)C)C[C@@H]2C(=O)N1CCN(C(=O)c2ccco2)CC1 (stereo partly specified)	none
O=C(CSc1ccccn1)Nc1ccc(NC(=O)CSc2ccccn2)cc1	none
Cc1ccc([C@H]2C(C(=O)O)=CC[C@@H](c3ccc(C)cc3)N2S(=O)(=O)c2ccccc2C)cc1	rCAG binder 75 | rCAG bind conf 62 | DNA CAG counter 27
O=C(NCCc1ccc(Cl)cc1)c1cc(S(=O)(=O)N2CCCCC2)c[nH]1	none (no result: PG9 Ab binder, rCAG binder)
Cc1ccc(CNC(=O)CSc2ccsc2[N+](=O)[O-])cc1	none
O=C(Nc1cccc(Cl)c1)c1ccc(NCCCN2CCOCC2)c([N+](=O)[O-])c1	none
CCOC(=O)C1=C(C)N=c2s/c(=C/c3ccc(OCC(=O)O)c(OC)c3)c(=O)n2C1c1ccc(Cl)cc1 (stereo unspecified)	rCAG binder 44 | rCAG bind conf 54 | DNA CAG counter 16
COc1ccc([N+](=O)[O-])cc1NCc1ccccc1C	none
N#C/C(=N\Nc1cccc(C(F)(F)F)c1)C(=O)c1csc(-c2cccnc2)n1	rCAG binder 86 | rCAG bind conf 80 | DNA CAG counter 49

Compound activity as filed in PubChem.
